Assay results from PubChem BioAssay AID1490 (National Center for Advancing Translational Sciences (NCATS), 2009).
Among all 310,000 compounds or so, about 11,000 (3.5%) were called active. About 4% were inconclusive and are not listed. The sample as a whole holds a higher share of actives than the screen did. A number with no mark means an inactive call. Calls come from the whole dose curve; as a rule, active = well fitted inhibition curve with a large enough effect; inconclusive = small, poorly fitted or top-dose-only effect, or another doubt; inactive = no such curve, though single readings can be large or run the other way.

What follows are molecules tested against 4'-phosphopantetheinyl transferase ffp (Bacillus subtilis) (UniProt Q9F4F7) (assay: qHTS Assay for Inhibitors of Bacillus subtilis Sfp phosphopantetheinyl transferase (PPTase)). Conditions: Biochemical Sfp PPTase activity.
Summary of the method: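 Compounds were incubated with enzyme (final 15 nM) for 15 min at room temperature before substrate addition started the reaction. Fluorescence at 525 nm excitation, 598 nm emission was recorded immediately and after 30 minutes.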
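Note: the enzyme is Sfp with the accession as filed and its product quenches rhodamine fluorescence.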
Potency is the fitted concentration of half-maximal effect.
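Throughout, for largest response in the series, negative = inhibition: 0% = enzyme reaction without inhibitor and -100% = no enzyme wells.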

SMILES | Potency | largest response in the series, negative = inhibition [%]
O=C(O)c1cccc2c1C(=O)N(C1CCCC1)C2 | – | 17.2
CCOC(=O)c1ccc(NC(=O)CNC(=O)c2ccco2)cc1 | – | 7.8
O=C(CCC1CCCN(C(=O)c2ccc(F)c(F)c2)C1)N1CCN(c2ccccn2)CC1 (centres undefined) | – | 7.09
COc1cc(Cl)c(C)cc1NC(=O)CSc1nnc(-c2ccco2)n1CC(C)C | 44.7 µM (active) | –
CC(CCc1ccccc1)NC(=O)c1cnc(Cl)c(Cl)c1 (centres undefined) | – | 8.93
Cc1cccc(OCC(=O)Nc2ccc(NC(=O)c3ccco3)c(C)c2)c1 | – | 16.8
CC1CC(C)CN(CCCNC(=O)Cn2ncc3c([nH]c4ccccc43)c2=O)C1 (centres undefined) | – | 5.5
Cc1ccc(N2C(=O)CC(Nc3cccc4ccccc34)C2=O)cc1 (centres undefined) | – | 3.72
O=C(NCCNc1ccc([N+](=O)[O-])cc1Cl)c1ccccc1F | – | 13.9
Cc1ccc(CS(=O)(=O)c2ncc(Cl)c(C(=O)Nc3nnc(C)s3)n2)cc1 | – | -13.2
CSc1nnc2ccc(-c3ccc(C)cc3)nn12 | – | 4.27
S=C(c1ccc(-c2ccccc2)o1)N1CCCCC1 | 8.91 µM (active) | –
Cn1cc(-c2nc3cnc(N4CCNCC4)nc3n(CCc3ccccc3)c2=O)c2ccccc21 | 39.8 µM (active) | –
Cc1ccc(S(=O)(=O)N2CCC3(CC2)OCCO3)c(C)c1 | – | 19.7
CC(C)C(=O)Nc1ccc2oc(=O)ccc2c1 | – | 13.6
COc1ccc(N2CCN(C(=O)CSc3nc4cc(OC)c(OC)cc4cc3C#N)CC2)cc1 | 63.1 µM (active) | –
COC(=O)C(NS(=O)(=O)c1ccc(F)cc1)c1ccccc1 (centres undefined) | – | 16.1
CC(=O)N1CCN(C(=O)C2(NC(=O)Nc3ccc(C)cc3)CCCCC2)CC1 | – | 14.1
O=C(Nc1nnc(-c2ccccc2F)s1)c1ccccc1F | – | -1.78
COC(=O)c1cccc(NS(C)(=O)=O)c1 | – | 9.77
COc1ccc(Cl)cc1NC(=O)CCN1CCOCC1 | – | 13.9
COc1ccc(NC(=O)CC(NC(C)c2ccccc2)C(=O)O)cc1 (centres undefined) | – | -9.65
CC1=C(C(=O)Nc2ccccc2)C(c2cccs2)C(C#N)=C(SCC#N)N1 (centres undefined) | 39.8 µM (active) | –
CCCCN(CC)C(=O)C1CCCN(S(=O)(=O)c2cccc3nsnc23)C1 (centres undefined) | – | 17.1

SMILES | Potency | largest response in the series, negative = inhibition [%]
CCOC(=O)c1sc(NC(=O)CSc2ncccn2)c(C#N)c1C | – | 15.3
Fc1ccc(-c2ccc(NCCN3CCOCC3)nn2)cc1 | – | 19.2
CCOc1ccc(N2C(=O)CN(c3cccc4ccccc34)C2=S)cc1 | – | 11.1
CCCn1c(C2CCCN2c2nc(-c3ccc(OC)cc3)cs2)nc2ccccc21 (centres undefined) | 89.1 µM (active) | –
O=C(Nc1cccnc1)c1cc(Cl)ccc1Cl | – | 16.1
CSc1nc(C)cc(SC(C(C)=O)C(=O)Nc2ccccc2)n1 (centres undefined) | 50.1 µM (active) | –
O=S(=O)(Nc1ccccc1)c1ccc(NS(=O)(=O)c2cccs2)cc1 | – | 16.9
Cn1c(CSCC(=O)Nc2ccccc2)nnc1SCc1ccccc1 | – | -1.75
O=C(O)C1C2C=CC(C2)C1C(=O)N1CCN(CCO)CC1 (centres undefined) | 20 µM (active) | –
CCOC(=O)c1c(C)nn(-c2ncccc2NC(=O)CCC(=O)O)c1C | 89.1 µM (active) | –
CCOC(=O)C(C)n1cnc2c(nnn2-c2cccc(OC)c2)c1=O (centres undefined) | – | 30.5
Cn1c(Cc2cccs2)nnc1SCC(=O)Nc1ccccc1 | – | 11.4
S=c1ccc2ccccc2[nH]1 | – | -21.1
CCN(CC)S(=O)(=O)c1ccc(N2CCN(C)CC2)c(NC(=O)Nc2ccccc2F)c1 | – | 9.85
O=C(c1ccc(S(=O)(=O)c2ccccc2)cc1)N1CCCCCC1 | – | -3.64
O=C(c1n[nH]c2c1CCC2)N1CCCC(Nc2cccc(F)c2)C1 (centres undefined) | – | 4.84
O=C(O)CCCCCCCCc1cn(CN2C(=O)c3ccccc3C2=O)nn1 | – | -11
COc1ccc(CCNC(=O)c2ccccc2-c2ccccc2C(=O)O)cc1OC | – | 5.81
CCOC(=O)c1c(NC(=O)CSc2nnc(C)c(=O)[nH]2)sc2c1CCC2 | – | 12
CCCCn1c(=S)[nH]c2ccccc2c1=O | – | 8.99
CCN(CC(=O)NC(=O)NCc1ccccc1)Cc1nc2ccccc2c(=O)[nH]1 | – | -53
O=C(NC(=S)Nc1ccccc1C(=O)O)c1ccc(-c2ccc(Br)cc2)o1 | 31.6 µM (active) | –
O=C(NC(Cc1ccccc1)C(=O)O)/C(=C\c1ccccc1)NC(=O)c1ccco1 (centres undefined) | – | 16.2
O=c1c2cc(Br)ccc2nc(-c2cccc(Cl)c2)n1O | – | 10.6

SMILES | Potency | largest response in the series, negative = inhibition [%]
CCC(c1nnnn1Cc1ccccc1)N(Cc1cc2cc(OC)ccc2[nH]c1=O)CC1CCCO1 (centres undefined) | – | -86
CCOC(=O)Cn1c(=O)n(Cc2ccc(OC)cc2)c(=O)c2cccnc21 | – | 13
N#Cc1ccccc1NC(=O)c1ccc2c(c1)OCO2 | – | 20.2
Cc1ccc(S(=O)(=O)NCC2CCC(C(=O)N3CCOCC3)CC2)cc1 (centres undefined) | – | 10
CC(NCc1cccs1)C(=O)Nc1cc(Cl)cc(Cl)c1 (centres undefined) | – | -16.2
Nc1ccccc1SCc1cc([N+](=O)[O-])cc2c1OCOC2 | – | -29.9
Cn1nccc1/C=N\NC(=O)c1ccc(Cl)cc1 | – | 9.85
O=C(Nc1ccccc1)/C(=C\c1ccco1)NC(=O)c1ccco1 | 44.7 µM (active) | –
CN1CCN(c2ncc3nc(-c4ccc(Cl)cc4)c(=O)n(-c4ccccc4)c3n2)CC1 | – | -4.61
CCSc1nc(-c2ccc(OC)cc2)cc(-c2ccc(OC)cc2)c1C#N | – | 4.06
Cc1ccc(N(Cc2ccccc2O)C(=O)c2ccccc2F)cc1 | – | 8.31
CCOC(=O)C1(Cc2cccc(OC)c2)CCN(C(C)COC)CC1 (centres undefined) | – | 2.4
Cc1cc([N+](=O)[O-])c(N2CCC[C@@H]2C(=O)O)c([N+](=O)[O-])c1 | – | 0.854
COc1ccc(N2CCN(C(=O)CSc3ncnc4c3cnn4-c3ccc(OC)cc3)CC2)cc1 | – | -1.71
O=C(CN1CCN(S(=O)(=O)/C=C/c2ccccc2)CC1)NC(=O)NCc1ccco1 | – | -18.1
Cc1ccccc1NC(=O)CCOc1ccccc1 | – | 2
CCc1c(C)c2ccc(OC3CCCCC3=O)cc2oc1=O (centres undefined) | – | -0.0226
CCOCCCNC(=S)Nc1ccc2nc(N3CCN(CC)CC3)cc(C)c2c1 | – | 10.7
COc1ccc(Cn2c(=O)cc(C)[nH]c2=S)cc1 | – | -4.49
Cn1c(CNc2nc(-c3ccccc3)cs2)nnc1SCC(=O)c1ccccc1 | – | 3.73
COc1ccc2c(c1)CC[C@@H]1[C@@H]2CC[C@]2(C)C(=O)CC[C@@H]12 | 50.1 µM (active) | –
Oc1c(C(c2cccs2)N2CCN(c3ccc(F)cc3)CC2)sc2ncnn12 (centres undefined) | – | 13.9
O=C(NCCc1ccc(Cl)cc1)c1cccc(N2CCCC2=O)c1 | – | 4.32
COc1ccc(C(=O)NNC(=O)c2cnccn2)cc1[N+](=O)[O-] | 44.7 µM (active) | –

SMILES | Potency | largest response in the series, negative = inhibition [%]
CC(C)[C@H](NC(=O)N1CCn2c1nc1ccccc12)C(=O)NCCc1ccccc1 | – | 3.48
C[n+]1ccc(/C=C/c2c[nH]c3ccccc23)cc1 | 56.2 µM (active) | –
Cc1ccc(S(=O)(=O)/N=C(/Nc2ccccn2)c2ccc(Cl)cc2)cc1 | – | -17.5
CC(OC(=O)CN1C(=O)COc2ccccc21)C(=O)NCc1ccc(F)cc1 (centres undefined) | – | 16.7
Cc1ccccc1NC(=O)C1CCCN(C(=O)NCc2ccccc2)C1 (centres undefined) | – | -0.998
Cc1n[nH]c(=O)nc1N/N=C/c1cccs1 | – | 4.06
CC(C)(C)c1nnc(NC(=O)C2c3ccccc3Oc3ccccc32)s1 | 2.82 µM (active) | –
O=C(NC1CCCCCCC1)c1cccs1 | – | -20.5
Cn1cc(-c2nc3cnc(N4CCNCC4)nc3n(CCC#N)c2=O)c2ccccc21 | – | -19.5
CCn1c(SCc2ccccc2)nc2c(c1=O)SCC2 | – | 11.2
Cc1noc(C)c1-c1ccc2ncnc(NCc3ccc4[nH]ccc4c3)c2c1 | – | -0.183
COc1ccc(CNc2nc3c(c(=O)[nH]c(=O)n3C)n2Cc2ccccc2)cc1 | – | 11.4
O=C(CN1CCN(c2ccc(O)cc2)CC1)Nc1cc(S(=O)(=O)N2CCOCC2)ccc1Cl | 79.4 µM (active) | –
O=C1CCCN1CCCNC(=S)Nc1ccc(F)c(Cl)c1 | 14.1 µM (active) | –
CC(C)(C)OC(=O)N1CCC(C(=O)NNC(=O)c2ccc(Cl)cc2Cl)CC1 | – | 5.93
Cc1ccc2occ(/C=N/NC(=O)c3ccccc3C)c(=O)c2c1 | – | 18.5
COc1ccc2[nH]c(C(=O)N3CCN(C)CC3)c(C)c2c1 | – | 10.8
O=C1COc2ccc(S(=O)(=O)Nc3ccc(OC(F)(F)F)cc3)cc2N1 | – | 25.6
COc1ccc(-c2nc(SCC(=O)N3CCCC3)n[nH]2)cc1 | – | 14.1
O=[N+]([O-])c1cccc(/C([O-])=C(/C(=S)Nc2ccccc2F)[n+]2ccccc2)c1 | 17.8 µM (active) | –
CCCC(C(=O)NC1CCCC1)N(C(=O)Cn1nnc(-c2ccc(C)o2)n1)c1cccc(O)c1 (centres undefined) | – | -2.43
O=C(Cc1ccc(Br)cc1)NCCN1CCOCC1 | – | 14.6
